Bioassay records from PubChem.
H9c2 protect: protects H9c2 cardiomyocytes from peroxide injury; 360,000 compounds, 0.63% hits; AID 588492; protection from H2O2 cell death, % at 20 µM; H2O2 injury protection, ATPLite, 2 h;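 active = compounds giving at least 50% protection of heart cells from peroxide-induced death in the single-dose screen, raw or plate-pattern-corrected value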;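 note: 0% = DMSO wells with peroxide and 100% = DMSO wells without peroxide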
GalR3 antag: human GalR3 antagonism; O60755; HEK293 GalR3-CNG cAMP membrane potential fluorescence; galR3 body fused to GalR1 C-terminus; inhibition, % at 3 µM; 360,000 compounds, 0.44% hits; AID 651719;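 active = inhibition above the screen-wide average plus 3 SD, cut at about 13% in these data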;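 note: forskolin and galanin both at EC90 stimulate the cells; cAMP rise reported by CNG channel membrane potential dye signal; 0% = forskolin plus galanin with DMSO and 100% = forskolin alone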
Target sequence (O60755 1-299 limits assumed): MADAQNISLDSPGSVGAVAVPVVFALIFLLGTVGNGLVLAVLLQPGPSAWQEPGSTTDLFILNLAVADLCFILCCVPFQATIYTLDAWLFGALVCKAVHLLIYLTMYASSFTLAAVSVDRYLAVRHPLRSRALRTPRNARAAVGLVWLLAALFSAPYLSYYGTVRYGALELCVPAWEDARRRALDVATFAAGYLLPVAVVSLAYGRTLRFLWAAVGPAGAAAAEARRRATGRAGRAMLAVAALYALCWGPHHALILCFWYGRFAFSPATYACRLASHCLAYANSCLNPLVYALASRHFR
Gli-Sufu block: antagonists of Gli-Sufu signaling; Sufu-KO-LIGHT fibroblasts, Gli luciferase reporter luminescence; inhibition, % at 5 µM; 340,000 compounds, 0.74% hits;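 active = inhibition above about 55%, limit read from the data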;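 note: 0% = DMSO-treated cells and 100% = wells with medium but no cells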
FXN GAA850 act: increases GAA850 frataxin promoter reporter activity | HEK293 lucGAA850 FXN promoter luciferase reporter, 24 h; percent of 10 µM SAHA response | activation, % at 6 µM | 360,000 compounds, 0.56% hits;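 active = activation above the average of all compounds screened plus 3 SD, cutoff fixed separately per campaign, cut at about 7.5% in these data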;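 note: 0% = DMSO wells and 100% = 10 µM SAHA wells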
COUP-TFII inh: NR2F2 (human) inhibition, primary screen; P24468; HEK293T NGFI-A luciferase reporter, luminescence; inhibition, % at 8.6 µM; 370,000 compounds, 0.7% hits; AID 686940;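 active = inhibition above a per-plate cutoff, mean inhibition of test wells between control levels plus 3 SD, cut at about 38% in these data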;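 note: cells cotransfected with COUP-TFII expression vector driving the NGFI-A reporter; 0% = median of COUP-TF2 test wells and 100% = reporter-only cells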
SMARCA2 activ: increases SMARCA2 function in MMTV reporter cells | MG213 cells, MMTV-luciferase reporter, dexamethasone, overnight | 370,000 compounds, 1% hits | activation, % at 9.1 µM | AID 652017; in the data active = activation above about 7.8%;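 note: 0% = vehicle wells and 100% = reference activator wells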
Gli antag conf: confirmation of Gli-SUFU pathway antagonists | shares compounds with Gli-Sufu block | Sufu-KO-LIGHT cells, Gli luciferase reporter, luminescence | inhibition, % at 5 µM | 2,500 compounds, 40% hits | AID 602428;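 active = mean inhibition at 5 µM reaching about 45%, limit read from the data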;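 note: plate controls were DMSO-treated cells for no effect and wells lacking cells for full effect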
Gli cytotox: cytotoxicity counter-screen for Gli-SUFU antagonists | shares compounds with Gli-Sufu block | 2,500 compounds, 32% hits | cytotoxicity, % at 5 µM | Sufu-KO-LIGHT cells cytotoxicity, ATP luminescence;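 active = mean cytotoxicity at 5 µM above about 25%, limit read from the data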;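 note: cells exposed to compound overnight for roughly 16 to 18 hours; plate controls were DMSO wells with cells for no effect and medium without cells for full effect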
Wnt3a counter: counter-screen for Gli-SUFU antagonists: Wnt3a reporter inhibition | shares compounds with Gli-Sufu block | Wnt-LIGHT cells, Wnt3a-driven luciferase reporter, luminescence | inhibition, % at 6.25 µM | 2,500 compounds, 20% hits;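 active = mean inhibition above about 25%, limit read from the data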
* hit, by the source's call; nt = not tested or not shown. Sampled rows, rich in hits. Any-hit rate of the full collection: about 3.4%.

SMILES	H9c2 protect	GalR3 antag	Gli-Sufu block	FXN GAA850 act	COUP-TFII inh	SMARCA2 activ	Gli antag conf	Gli cytotox	Wnt3a counter
CCn1c2ccccc2c2cc(NC(=O)c3cc4c(C)nn(-c5ccccc5)c4s3)ccc21	nt	nt	nt	nt	-3	-5	nt	nt	nt
C[C@H](CO)N1C[C@H](C)[C@@H](CN(C)S(=O)(=O)c2cn(C)cn2)Oc2ccc(NC(=O)Nc3ccccc3)cc2C1=O	7	-2	96*	-1	0	1	12	3	-47
COP(=O)(CC(=O)O)C(CC(C)C)NC(=O)OCc1ccccc1 (centres undefined)	nt	nt	nt	nt	0	-1	nt	nt	nt
COC(=O)C1=C(C)N(Cc2ccccc2C(F)(F)F)C(=NCc2ccc3c(c2)OCO3)NC1c1ccc(Cl)cc1 (centres undefined)	nt	-8	nt	nt	13	2	nt	nt	nt
COc1ccc2c(c1)c(C)cc[n+]2Cc1ccccc1	-10	-7	65*	-2	10	-5	67*	22	23
Cc1ccc(NC(=O)CSc2n[nH]c(-c3ccco3)n2)cc1	4	6	1	0	-1	-2	nt	nt	nt
Cn1c(=O)c2cc(NC(=O)NCCc3cccs3)ccc2n1Cc1ccccc1	15	-5	nt	2	-1	0	nt	nt	nt
CCCCNCCCOc1cccc(Cl)c1Cl	13	-10	62*	3	-12	1	10	25	-53
OC(c1ccccc1)C1(c2ccccc2)CCN(Cc2ccccc2)CC1 (centres undefined)	nt	-4	nt	nt	-11	-2	nt	nt	nt
C[C@@H]1COC(=O)[C@H](NC(=O)OCC2c3ccccc3-c3ccccc32)C/C=C\C[C@@H](CC(=O)N(CCO)Cc2ccccc2)C(=O)N1	-22	nt	55*	-1	nt	nt	48*	30*	-14
CCOC(=O)c1sc(=S)n(-c2ccccc2Cl)c1SC	-4	-5	51	-1	0	3	9	-5	-12
O=C1N=c2ccccc2=C1c1sc(NS(=O)(=O)c2ccccc2)nc1O	-10	-2	-6	0	15	-1	nt	nt	nt
CCOC(=O)c1c(NC=O)sc2c1CCC2	-5	-3	70*	2	-15	-1	12	-4	21
CC(C)(C)NCC(O)COc1ccccc1C1CCCC1 (centres undefined)	1	-5	5	-2	-13	-2	nt	nt	nt
Cc1cc(NS(=O)(=O)c2ccc(NC(=O)Cc3ccc(Cl)c(Cl)c3)cc2)on1	nt	nt	nt	nt	11	-3	nt	nt	nt
Cc1cn([C@H]2C[C@H](O)[C@@H](/C=C/C(=O)N3CCN(Cc4ccc(F)cc4)CC3)O2)c(=O)[nH]c1=O	-1	-6	nt	nt	14	-4	nt	nt	nt
O=C(NNC(=S)NC(=O)c1cccnc1)c1ccccc1	4	-3	-6	0	3	-1	nt	nt	nt
Cc1cc(Nc2cccc(F)c2)nc(NCc2ccccc2)n1	-20	-7	59*	1	33	-4	40	19	6
COc1ccc(CN2CCN(C(=O)CN3C(=O)C4C5C=CC(C5)C4C3=O)CC2)c(OC)c1OC (centres undefined)	-4	-1	62*	-2	18	-6	19	21	-3
O=c1c2c([nH]c3ccccc13)CCC2	-3	-3	60*	1	-23	3	30	6	6
CC(=O)N(c1ccc(Cl)cc1)c1c[nH]c2ccccc12	-1	-6	56*	2	14	-3	14	8	-11
Cc1ccc(S(=O)(=O)N2CCN(c3cccc(C)c3)CC2)cc1	-10	-4	2	-2	18	-3	nt	nt	nt
O=S1(=O)c2c(cccc2N2CCSCC2)Oc2ccccc2CN1Cc1cn(Cc2ccc(C(F)(F)F)cc2)nn1	nt	nt	nt	nt	8	-3	nt	nt	nt
COc1ccc(-n2cc(COC(=O)NCCc3ccccc3)nn2)cc1	nt	nt	nt	nt	-16	-2	nt	nt	nt
Cc1ccc2nc(-c3ccco3)c(CC3CCCCC3)n2c1	1	nt	nt	nt	nt	nt	nt	nt	nt
SMILES	H9c2 protect	GalR3 antag	Gli-Sufu block	FXN GAA850 act	COUP-TFII inh	SMARCA2 activ	Gli antag conf	Gli cytotox	Wnt3a counter
CC(=O)NCCNc1nc2c(-c3cccc(C)c3)nnn2c2ccccc12	6	-2	-18	0	-3	-2	nt	nt	nt
COCCCN1C(=O)C(CC(=O)NCCCN(C)C)CC(C(=O)N2CCOCC2)=C1C (centres undefined)	-2	-6	nt	nt	-9	-2	nt	nt	nt
CCOC(=O)C1CCCN(C2CCN(Cc3nc(Cc4ccccc4)no3)CC2)C1 (centres undefined)	-2	-3	50	0	3	3	23	10	-29
CCCCOc1ccc(N2C(N)=NC(N)=NC23CCCCC3)cc1	-4	-11	59*	1	4	-3	48*	13	-7
CC(=O)Nc1ccc(Nc2nc(C)c([N+](=O)[O-])c(Nc3ccccc3)n2)cc1	2	-3	26	1	22	-5	nt	nt	nt
O=C(NC1CCCC1)C(c1ccccn1)N(Cc1ccc(F)cc1)C(=O)c1csnn1 (centres undefined)	-3	-10	-20	-1	-4	0	nt	nt	nt
COC(CNC(=O)C(=O)Nc1cc2c3c(c1)CCN3C(=O)CC2)OC	-2	-7	98*	1	0	-3	25	-1	16
CC(C)C[C@H]1CN(CCCC[C@H]2CNC(=O)C(=O)N2Cc2ccccc2)C(=O)C(=O)N1CC1CCCCC1	nt	-4	nt	nt	5	1	nt	nt	nt
COc1cc(/C=N/NC(=O)c2ccccc2O)ccc1OC(=O)CC1SC(=O)NC1=O (centres undefined)	-4	-6	58*	2	-23	-3	7	7	-48
C[C@H](CO)N1C[C@H](C)[C@@H](CN(C)S(=O)(=O)c2ccc(Cl)cc2)Oc2ccc(NS(=O)(=O)c3ccccc3)cc2CC1=O	4	6	58*	-2	0	-2	10	-12	-22
C/C(=N/NC(=O)Cc1cccs1)c1cccc([N+](=O)[O-])c1	nt	nt	nt	nt	-20	6	nt	nt	nt
Cc1nn(C)cc1NC(=O)C[C@H]1CC[C@H]2[C@@H](COc3ccc(NC(=O)Nc4ccccc4)cc3C(=O)N2C)O1	nt	nt	nt	nt	-3	-2	nt	nt	nt
COC(=O)c1ccc(OCc2cc(=O)n3ccsc3n2)cc1	23	3	80*	3	-15	1	18	9	2
